Laboratory results: the supplement of paper PMC7530171
± gives the standard deviation.

system: THP-1 macrophages infected with Mycobacterium tuberculosis H37Rv; test: intracellular M.tb growth inhibition relative to DMSO (0) and 4 uM bedaquiline (100); higher = stronger inhibition of intracellular bacterial growth; conditions: 10 µM; 4 days
Procedure: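 OICR kinase inhibitor library screened in duplicate at 10 uM against THP-1 macrophages (PMA-differentiated) infected with M. tuberculosis H37Rv-pTEC27 (tdTomato RFP), 4 days at 37 C. Rows with complete host cell loss (placeholder inhibition 0, cell loss 100) were removed.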

Compound	intracellular M.tb growth inhibition [%]
Cn1cc(-c2ccc3nnc(Sc4ccc5ncccc5c4)n3n2)cn1	-164 ± 130
Cc1cc2c(F)c(Oc3ncnn4cc(OC[C@@H](C)O)c(C)c34)ccc2[nH]1 [Brivanib]	-66.6 ± 160
CCN1/C(=C/C(C)=O)Sc2ccc(OC)cc21	-98.4 ± 120
COc1cc2nccc(Oc3ccc(NC(=O)C4(C(=O)Nc5ccc(F)cc5)CC4)cc3)c2cc1OC	94.8 ± 23
O=C(O)c1ccc2c3c1cccc3c(=O)n1c3ccccc3nc21 [STO-609 acetic acid]	-29.1 ± 36
O=C(Nc1cc(C(F)(F)F)cc(C(F)(F)F)c1)c1cc(Cl)ccc1O	64.7 ± 16
Nc1nc(Nc2ccc(S(N)(=O)=O)cc2)nn1C(=S)Nc1c(F)cccc1F [Cdk1/2 Inhibitor III]	-193 ± 240
Cc1cccc(-c2nn(C(=S)Nc3ccccc3)cc2-c2ccnc3ccccc23)n1	17.7 ± 18
Cc1ccc(S(=O)(=O)Nc2nc3ccccc3nc2Nc2ccc3nsnc3c2)cc1	-56.4 ± 99
CN(C)C/C=C/C(=O)Nc1cc2c(Nc3ccc(F)c(Cl)c3)ncnc2cc1O[C@H]1CCOC1	18.3 ± 3
NC(=O)c1ccc(-c2nc(-c3ccc4c(c3)OCCO4)c(-c3ccccn3)[nH]2)cc1	-106 ± 81
Cc1cnc(-c2cnc(NCCNc3ccc(C#N)cn3)nc2-c2ccc(Cl)cc2Cl)[nH]1	7.29 ± 24
S=C(NCc1ccc2c(c1)OCO2)N1CCN(c2ncnc3c2oc2ccccc23)CC1	-35.5 ± 71
Cc1cc(C(C)Nc2ccccc2)c2nc(N3CCOCC3)cc(=O)n2c1 (stereo unspecified)	-38.7 ± 24
CCCS(=O)(=O)Nc1ccc(F)c(C(=O)c2c[nH]c3ncc(Cl)cc23)c1F	30.7 ± 35
COc1cc2c(cc1OC)-c1[nH]nc(Nc3cccc(F)c3)c1C2	62.2 ± 12
O=c1c(O)c(-c2ccc(O)c(O)c2)oc2cc(O)cc(O)c12 [Quercetin]	-5.54 ± 46
C[S+]([O-])c1ccc(-c2nc(-c3ccc(F)cc3)c(-c3ccncc3)[nH]2)cc1 (stereo unspecified)	14.3 ± 12

Compound	intracellular M.tb growth inhibition [%]
Cc1nc2sccn2c(=O)c1CCN1CCC(=C(c2ccccc2)c2ccc(F)cc2)CC1	58.1 ± 4.4
CN1C(=O)C(Cc2c[nH]c3ccccc23)NC1=S (stereo unspecified) [Necrostatin-1]	-8.08 ± 36
COc1cc2nccc(Oc3ccc(NC(=O)Nc4cc(C)on4)c(Cl)c3)c2cc1OC	-5.89 ± 83
NCc1ccc(Nc2ncc(F)c(Nc3ccccc3)n2)cc1 [Dianilinopyrimidine_01]	99.2 ± 230
NC(=O)c1ccc(N(C(N)=O)c2c(F)cccc2F)nc1-c1ccc(F)cc1F	-1.77 ± 10
O=C1NCCCc2c1oc1ccc(O)cc21	11 ± 28
CC(C)(C)c1cc(NC(=O)Nc2ccc(-c3cn4c(n3)sc3cc(OCCN5CCOCC5)ccc34)cc2)no1	85.7 ± 43
O=c1cc(-c2cccc3c2Sc2ccccc2S3)oc(N2CCOCC2)c1	3.07 ± 24
COc1ccc(CNC(=O)Nc2ncc([N+](=O)[O-])s2)cc1	20.1 ± 28
O=c1[nH]nc(Sc2ncc([N+](=O)[O-])s2)n1-c1ccc2c(c1)OCCO2	-22.3 ± 6
C/C(=N\N=C(N)N)c1ccc(NC(=O)Nc2ccc(/C(C)=N/N=C(N)N)cc2)cc1	63.3 ± 10
COc1cc(OC)c(C=C2C(=O)Nc3ccccc32)c(OC)c1	4.9 ± 6.5
Cn1c(=O)n(-c2ccc(C(C)(C)C#N)cc2)c2c3cc(-c4cnc5ccccc5c4)ccc3ncc21	26.6 ± 26
CCCCCCCC(=O)OCCOC(=O)CCCCCCC [Dioctanoylglycol]	0.763 ± 3
O=C1Nc2ccc(I)cc2/C1=C/c1cc(Br)c(O)c(Br)c1	9.15 ± 48
O=C(NC1CCNCC1)c1n[nH]cc1NC(=O)c1c(Cl)cccc1Cl	29.6 ± 42
O=c1oc2c(O)c(O)cc3c(=O)oc4c(O)c(O)cc1c4c23 [Ellagic acid]	-20.9 ± 30
FC(F)(F)c1ccc(/C=C/c2nc(COc3ccc(CCCCn4ccnn4)cc3)co2)cc1 [Mubritinib]	-50.5 ± 170
